From PubChem
An excerpt weighted towards active compounds, which were near 21% of everything screened.
Pf growth 48h = inhibits P. falciparum growth in the first generation, 48 h; P. falciparum luciferase growth in erythrocytes, 48 h; Potency, µM (titrated, usually from 28.7 µM), most hits filed as inhibitors; 310,000 compounds, 5.9% hits; AID 504832
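First compound was added to culture medium, then infected red cells at 0.1% parasitemia and 2% hematocrit (final). After incubation at 37 C under 5% CO2, luciferase detection reagent was dispensed and light output recorded.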
Shiga toxin inh = inhibitors of Shiga toxin in Vero cells; Vero cells, Shiga toxin protein synthesis inhibition reporter; inhibition, % at 38.7 µM; 290,000 compounds, 9.2% hits; AID 2315; in the data active means inhibition mostly above about 28%, no sharp cut-off; inactive means mostly below about 43%
NS1 function inh = influenza NS1 inhibition. Potency, µM (doses to about 46.1 µM). 270,000 compounds, 0.4% hits; calls by dose curve; further: actives are rising curves; nearly all actives have a fitted effect of over 50% in size
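In this qHTS, NS1 from influenza A is expressed in budding yeast, where it slows growth. Cells are switched from glucose to 2% galactose medium (pH 6.0, -URA), treated with compound, and growth recovery is read at OD600.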
Pf growth 96h = P. falciparum growth inhibition at 96 hours | P. falciparum luciferase reporter growth, 96 h | Potency, µM (series often up to 28.7 µM), actives largely listed as inhibitors | 320,000 compounds, 6.9% hits | AID 504834
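Parasite growth measured via integrated firefly luciferase reporter in P. falciparum. Infected erythrocytes at 2% hematocrit, 0.05% parasitemia final were treated 96 hours at 37 C under 5% CO2, and luminescence was read.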
Sm TGR inh = S. mansoni TGR enzyme inhibition; 360,000 compounds, 3% hits; AID 485364; purified TGR, DTNB reduction, TNB absorbance 405 nm; Potency, µM (top dose mostly 114 µM), actives largely listed as inhibitors; further: nearly all actives have a fitted effect of over 60% in size
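First, TGR (20 nM dispensed) and NADPH were mixed with compound. Second, a 15 min room-temperature incubation followed. Third, further NADPH and then DTNB were added to start the reaction. Finally, TNB absorbance was monitored kinetically.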
Cycloheximide cs = counter-screen hit for Shiga toxin inhibitors, cycloheximide. AID 2314. cell reporter, cycloheximide protein synthesis inhibition counterscreen. max response, %. 300,000 compounds, 12% hits; in the data active means max response mostly above about 13%, no sharp cut-off; inactive means mostly below about 14%; further: read at 38.3 µM for the half of the compounds with a filed dose
A number is an active result. Unless noted, the call rests on the fitted dose curve; in most records, active means well fitted curve in the direction sought with a large enough effect; inconclusive means small, poorly fitted or top-dose-only effect, or another doubt; inactive means no such curve, though single readings can be large; an effect the other way counts as inactive or inconclusive.

How did COc1ccccc1C(=O)NNC(=O)c1cccc([N+](=O)[O-])c1 do in these assays?
Pf growth 48h: inactive; Shiga toxin inh: 60.6; NS1 function inh: inactive; Pf growth 96h: inactive; Cycloheximide cs: 32.3

What do the screens show for `O=C(CN1C(=O)c2ccccc2C1=O)Nc1sc2c(c1C(=O)NCc1ccco1)CCCC2`?
Pf growth 48h: inactive; Shiga toxin inh: inactive; NS1 function inh: inactive; Pf growth 96h: inactive; Sm TGR inh: inactive; Cycloheximide cs: inactive

Results for O=C(CN1CCN(Cc2ccccc2)CC1)N/N=C/c1cccnc1 ?
Pf growth 48h: inactive; Shiga toxin inh: inactive; NS1 function inh: inactive; Pf growth 96h: inactive; Sm TGR inh: inactive; Cycloheximide cs: inactive

Results for CCOc1ncccc1C(=O)OCC(=O)Nc1cc(S(=O)(=O)N2CCOCC2)ccc1C ?
Pf growth 48h: inactive; Shiga toxin inh: inactive; NS1 function inh: inactive; Pf growth 96h: inconclusive; Sm TGR inh: inactive; Cycloheximide cs: inactive

What do the screens show for `Cc1cc(C)n(-c2ncnc3sc4c(c23)CC(C)CC4)n1` (stereo unspecified)?
Pf growth 48h: inactive; Shiga toxin inh: inactive; NS1 function inh: inactive; Pf growth 96h: inconclusive; Sm TGR inh: inactive; Cycloheximide cs: inactive

How did O=C1c2ccccc2CCC1C(O)c1ccccn1 (stereo unspecified) do in these assays?
Pf growth 48h: inactive; Shiga toxin inh: inactive; NS1 function inh: inactive; Pf growth 96h: inactive; Sm TGR inh: inactive; Cycloheximide cs: 39.2

How did COc1ccc(OCCSc2nnc(CC(=O)Nc3cccc(Cl)c3Cl)n2C)cc1 do in these assays?
Shiga toxin inh: inactive; NS1 function inh: inactive; Pf growth 96h: inactive; Sm TGR inh: inactive; Cycloheximide cs: 23

How did Cc1cc(NS(=O)(=O)c2ccc(NC(=O)COc3ccc(Cl)c(C)c3)cc2)no1 do in these assays?
Pf growth 48h: inactive; Shiga toxin inh: inactive; NS1 function inh: inactive; Pf growth 96h: inactive; Sm TGR inh: inactive; Cycloheximide cs: inactive

Results for CCn1c(/C=C/c2c(C)n(CC)c3ccccc23)nc2ccccc2c1=O ?
Pf growth 48h: inactive; Shiga toxin inh: inactive; NS1 function inh: inactive; Pf growth 96h: inactive; Sm TGR inh: inactive; Cycloheximide cs: inactive

How did COC(=O)c1ccc(C23CC4(C2)[C@H](CN(C)[C@@H]4c2ccccc2)C3c2ccccc2)cc1 (stereo partly specified) do in these assays?
Pf growth 48h: inconclusive; Shiga toxin inh: inactive; NS1 function inh: inactive; Pf growth 96h: inconclusive; Sm TGR inh: inactive; Cycloheximide cs: inactive

Results for O=C(c1c(F)cccc1F)N1CCCC(c2nc(-c3ccc(Cl)cc3)no2)C1 (stereo unspecified) ?
Pf growth 48h: inactive; Shiga toxin inh: inactive; NS1 function inh: inactive; Pf growth 96h: inconclusive; Sm TGR inh: inactive; Cycloheximide cs: inactive

How did O=C(COC(=O)Cc1ccc(F)cc1)Nc1ccc(Cl)cn1 do in these assays?
Pf growth 48h: inactive; Pf growth 96h: inactive; Sm TGR inh: inactive

How did O=C(/C=C/c1ccc(F)cc1)N1CCN(S(=O)(=O)/C=C/c2ccccc2)CC1 do in these assays?
Pf growth 48h: inactive; Shiga toxin inh: inactive; Pf growth 96h: inactive; Sm TGR inh: inactive; Cycloheximide cs: inactive

What do the screens show for `CC(C)c1ccc(C(=O)CSc2ncn[nH]2)cc1`?
Pf growth 48h: inactive; Shiga toxin inh: 81; NS1 function inh: inactive; Pf growth 96h: inactive; Sm TGR inh: inactive; Cycloheximide cs: 31

Results for CN(C)CCCn1c(NCc2ccc3c(c2)OCO3)nc2ccccc21 ?
Shiga toxin inh: inactive; NS1 function inh: inactive; Pf growth 96h: inactive; Sm TGR inh: inactive; Cycloheximide cs: inactive

How did Cc1cccnc1NC1OC(=O)c2ccccc21 (stereo unspecified) do in these assays?
Pf growth 48h: inactive; Shiga toxin inh: inactive; NS1 function inh: inactive; Sm TGR inh: inactive; Cycloheximide cs: inactive

What do the screens show for `COc1ccccc1/C=C1/SC(=S)N(C(C)C(=O)NC2C=CS(=O)(=O)C2)C1=O` (stereo unspecified)?
Pf growth 48h: inconclusive; Shiga toxin inh: inactive; NS1 function inh: inactive; Pf growth 96h: inconclusive; Sm TGR inh: inactive; Cycloheximide cs: 19

How did CC(Oc1ccc(F)cc1)C(=O)Nc1cc(Cl)ccc1-n1cncn1 (stereo unspecified) do in these assays?
Pf growth 48h: 2.33µM; Pf growth 96h: 2.62µM; Sm TGR inh: inactive

How did O=C(CSc1nc2ccccc2c(=O)n1-c1ccccc1)N1CCC1 do in these assays?
Pf growth 48h: inconclusive; Shiga toxin inh: inactive; Pf growth 96h: inconclusive; Sm TGR inh: inactive; Cycloheximide cs: inactive

How did CCOC(=O)N1CCN(c2ncnc3c2[nH]c2ccc(F)cc23)CC1 do in these assays?
Pf growth 48h: inconclusive; Shiga toxin inh: inactive; NS1 function inh: inactive; Pf growth 96h: 13µM; Sm TGR inh: inactive; Cycloheximide cs: inactive
